Rows were chosen to be rich in hits. Some 7.3% of all compounds tested hit in one or more screens of this group.
Rab9 promoter act: activators of Rab9 promoter. Huh7 Rab9 promoter-luciferase reporter, luminescence, 24 h. Potency, µM (doses to about 9.22 µM), most hits filed as activators. 320,000 tested, 2.8% active. AID 485297; also: nearly all actives have a fitted effect of over 60% in size
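Huh7 reporter line, Rab9 promoter upstream of luciferase. Compound exposure 24 h at 37 °C in reduced-serum medium with 10% FBS. Read-out: luminescence.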
FLuc modulator: firefly luciferase modulation, counter-screen for miR-21 project; Potency, µM (top dose mostly 57.5 µM), usual class: inhibitors; purified FLuc, Km substrates, luminescence inhibition; 360,000 tested, 6.9% active; also: nearly all actives have a fitted effect of over 55% in size
Target sequence (P08659 whole entry, looked up): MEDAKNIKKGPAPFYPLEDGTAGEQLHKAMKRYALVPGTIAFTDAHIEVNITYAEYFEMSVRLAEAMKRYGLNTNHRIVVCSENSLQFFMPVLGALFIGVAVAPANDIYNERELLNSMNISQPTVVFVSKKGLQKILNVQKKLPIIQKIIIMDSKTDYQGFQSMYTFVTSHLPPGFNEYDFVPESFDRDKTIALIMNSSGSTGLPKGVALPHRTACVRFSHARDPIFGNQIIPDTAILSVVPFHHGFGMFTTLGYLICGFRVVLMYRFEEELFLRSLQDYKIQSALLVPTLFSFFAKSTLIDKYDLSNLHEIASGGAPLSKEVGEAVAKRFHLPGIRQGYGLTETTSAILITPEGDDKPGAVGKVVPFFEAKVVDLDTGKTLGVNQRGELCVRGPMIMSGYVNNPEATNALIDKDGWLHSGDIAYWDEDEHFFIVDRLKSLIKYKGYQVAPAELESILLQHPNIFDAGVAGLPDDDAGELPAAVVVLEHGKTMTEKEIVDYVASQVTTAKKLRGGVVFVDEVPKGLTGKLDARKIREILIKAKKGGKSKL
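Purified P. pyralis luciferase, 10 nM final, with Km-level 10 uM D-luciferin and 10 uM ATP in 50 mM Tris acetate pH 7.5, 10 mM Mg acetate, 0.01% Tween-20, 0.05% BSA; 6-point qHTS titration about 60 µM downward; luminescence read.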
NPC1 prom act: NPC1 promoter activation. 320,000 tested, 2.4% active. Huh7 NPC1 promoter luciferase reporter, 24 h. AID 485313. Potency, µM (highest dose often 9.22 µM), hits mostly activators; also: nearly all actives have a fitted effect of over 60% in size
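NPC1 promoter–luciferase Huh7 cells; 24 h compound; luminescence.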
p53 reactivation: re-activators of mutant p53; H1299 p53-A138V BP100-luciferase reporter, luminescence, 24 h; Potency, µM (series often up to 92.2 µM), actives largely listed as activators; 320,000 tested, 0.063% active; also: nearly all actives have a fitted effect of over 45% in size
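p53-null H1299 cells stably carrying temperature-sensitive p53-A138V and a BP100-luciferase reporter were pinned with compounds (4-point, 1:5 series) and held 24 hrs at 37 deg C. Luminescence was read 10 min after detection reagent.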
ELG1 genotoxic: genotoxicity induction in ELG1-luciferase HEK293T cells; HEK293T ELG1-luciferase reporter, luminescence, 16 h; Potency, µM (titrated, usually from 46 µM), actives largely listed as activators; 330,000 tested, 1.3% active; AID 504466; also: nearly all actives have a fitted effect of over 60% in size
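After overnight (16 hr) compound treatment at 37 °C, ELG1-luciferase HEK293T cells were lysed with ONE-Glo; luminescence quantified 30 min later at room temperature.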
SMN2 splice up: enhancers of SMN2 splice variant expression. HEK293 SMN2-luciferase splicing reporter, luminescence, 30-36 h. Potency, µM (top dose mostly 46.1 µM), actives largely listed as activators. 210,000 tested, 2.8% active. AID 1458; also: nearly all actives have a fitted effect of over 55% in size
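HEK293 cells carry an SMN2 minigene-luciferase reporter in which exon 7 inclusion puts luciferase in frame. Cells were seeded at 2000 cells/well, attached for 10-12 hours, then exposed to compounds for 30-36 hours at 37C before ONE-Glo luminescence.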
Each line names hits and unclear results; the compound was inactive in the other large screens. Calls follow the shape of the dose curve; as a rule, active = well fitted curve in the direction sought with a large enough effect; inconclusive = small, poorly fitted or top-dose-only effect, or another doubt; inactive = no such curve, though single readings can be large; an effect the other way counts as inactive or inconclusive.

O=C(Nc1ccc2c(c1)OCO2)c1ccc(CN2CCOCC2)cc1	FLuc modulator 15.1µM, NPC1 prom act inconclusive, p53 reactivation inconclusive, ELG1 genotoxic 18.4µM
Cc1ccc(OCCOc2ccc(Br)cc2)c([N+](=O)[O-])n1	Rab9 promoter act inconclusive, FLuc modulator 9.53µM, NPC1 prom act inconclusive, p53 reactivation inconclusive, ELG1 genotoxic inconclusive, SMN2 splice up 11.2µM
CC1=C(C(=O)Nc2cccnc2)C(c2ccc(F)cc2)n2nc(SCc3ccccc3)nc2N1 (stereo unspecified)	none (no result: Rab9 promoter act, NPC1 prom act, p53 reactivation, ELG1 genotoxic)
O=C(Nc1cc(F)ccc1F)N1CCC(CN2CCOCC2)CC1	none (no result: Rab9 promoter act, NPC1 prom act, p53 reactivation, ELG1 genotoxic, SMN2 splice up)
CN(C)CCN1CC(O)=C(c2nc3ccccc3s2)C1=N	none (no result: SMN2 splice up)
C/C(=N\Nc1nnc2c3ccccc3n(C)c2n1)c1ccc(C)o1	FLuc modulator 16.9µM
O=C(Nc1sc2c(c1C(=O)O)CCCCC2)c1cccnc1	FLuc modulator 17µM (no result: p53 reactivation, SMN2 splice up)
Cn1c(C(=O)N/N=C/c2ccccc2)cc2ccccc21	Rab9 promoter act 2.8µM, FLuc modulator 2.7µM, NPC1 prom act inconclusive, ELG1 genotoxic inconclusive (no result: SMN2 splice up)
CN(Cc1ccccc1)S(=O)(=O)c1ccc(Cl)c(C(=O)NCc2cccnc2)c1	none (no result: SMN2 splice up)
Cc1cccn2c(=O)c3cc(C(=O)NCc4ccccc4)c(=N)n(CCOCCO)c3nc12	none (no result: Rab9 promoter act, NPC1 prom act, p53 reactivation, ELG1 genotoxic)
CCc1ccccc1NC(=O)Cn1nc(-c2cc(C)ccc2C)c2c(c1=O)CCCC2	none (no result: Rab9 promoter act, NPC1 prom act, p53 reactivation, ELG1 genotoxic)
Cc1nn(-c2ccccc2)c(C)c1/C=N/O	p53 reactivation inconclusive
Nc1ccc2nc(SCc3cccc(F)c3)sc2c1	Rab9 promoter act 4.5µM, FLuc modulator 4.8µM, NPC1 prom act inconclusive, p53 reactivation inconclusive, ELG1 genotoxic inconclusive, SMN2 splice up 13µM
Cc1ccnc(NC(=O)c2ccc(C(=O)c3ccccc3)cc2)c1	Rab9 promoter act 2µM, FLuc modulator 0.95µM, NPC1 prom act 3.5µM, ELG1 genotoxic inconclusive (no result: SMN2 splice up)
CCc1ccc(S(=O)(=O)Nc2ccc(-c3ccc4nnc(C)n4n3)cc2)s1	ELG1 genotoxic 23µM (no result: SMN2 splice up)
Cc1ccc(NC(=O)CNC(=O)Cc2cccc3ccccc23)nc1	none (no result: SMN2 splice up)
N=c1oc2cc(O)ccc2cc1C(=O)Nc1ccc(F)cc1	Rab9 promoter act 3.55µM, FLuc modulator 2.69µM, NPC1 prom act inconclusive, ELG1 genotoxic inconclusive (no result: SMN2 splice up)
CC(C)(C)c1ccc(C(=O)/C=C2\NC(=O)CS2)cc1	Rab9 promoter act 0.631µM, FLuc modulator 0.301µM, NPC1 prom act 0.398µM, ELG1 genotoxic inconclusive, SMN2 splice up 3.16µM
CCOC(=O)CSC1=NC(=O)/C(=C\c2ccc(Cl)cc2)S1	FLuc modulator 10.7µM, p53 reactivation inconclusive, ELG1 genotoxic inconclusive (no result: SMN2 splice up)
O=C(COC(=O)CCN1C(=O)c2cccc([N+](=O)[O-])c2C1=O)NCc1ccccc1	none
O=C(N/N=C/c1cc2c3c(c1O)CCCN3CCC2)c1ccccc1O	FLuc modulator 23.9µM, p53 reactivation inconclusive
COc1ccc2c(c1)C1=NN(/C(C)=C\C(C)=O)C(c3ccccc3)C1CC2 (stereo unspecified)	FLuc modulator 19µM, p53 reactivation inconclusive
c1ccc2[nH]c(CN3CCCCCC3)nc2c1	none
CN=C1S/C(=C\c2ccc(SC)cc2)C(=O)N1C	FLuc modulator 12µM, NPC1 prom act inconclusive, p53 reactivation inconclusive, ELG1 genotoxic 10.3µM (no result: SMN2 splice up)
N#C/C(=C(/O)c1cccc(F)c1)c1nc2ccccc2s1	Rab9 promoter act inconclusive, FLuc modulator 19µM, NPC1 prom act inconclusive, p53 reactivation inconclusive (no result: SMN2 splice up)
O=C(NNC(=S)NCc1ccccc1)c1ccc2c(c1)OCO2	none
Cc1cc(C(F)(F)F)c(C#N)c(N2CCOCC2)n1	none
COc1ccccc1N1CCN(/N=C/c2ccc(Cl)c([N+](=O)[O-])c2)CC1	FLuc modulator 15.1µM, ELG1 genotoxic inconclusive (no result: p53 reactivation, SMN2 splice up)
Cc1cc(/C(N)=N/OC(=O)c2ccc(Cl)cc2)no1	Rab9 promoter act 3.2µM, FLuc modulator 1.5µM, NPC1 prom act 3.5µM, ELG1 genotoxic 12µM (no result: SMN2 splice up)
CCCCNC(=O)c1c(-c2ccccc2)c(-c2ccccc2)nn(C)c1=O	none (no result: Rab9 promoter act, NPC1 prom act, p53 reactivation, ELG1 genotoxic)
COc1cccc(Nc2nnc(SCc3nc4ccccc4s3)s2)c1	Rab9 promoter act inconclusive, FLuc modulator 13µM, NPC1 prom act inconclusive
CCOc1ccc(C(=O)N/N=C/c2ccc(-c3ccc(S(=O)(=O)Nc4ncccn4)cc3)o2)cc1	FLuc modulator 19µM
Cc1ccc(S(=O)(=O)N/N=C/c2c[nH]c3ccccc23)cc1	FLuc modulator inconclusive
CCOc1ccc2nc(SCC(=O)Nc3cccc(S(=O)(=O)NC4=NCCCCC4)c3)[nH]c2c1	FLuc modulator 21µM
CCCC(=O)c1ccc(N2CCCC2)c(F)c1	Rab9 promoter act inconclusive, FLuc modulator 15µM, p53 reactivation inconclusive, ELG1 genotoxic inconclusive
COc1ccc(CCNC(=O)NC23CC4CC(CC(C4)C2)C3)cc1	FLuc modulator inconclusive
CSC1=NC(=O)/C(=C/c2ccc(SC)cc2)S1	FLuc modulator 9.53µM, p53 reactivation inconclusive
CCc1ccc(OCC(=O)NC(C)C)cc1	none
CCn1c(C)nc2cc(C(=O)NNC(=S)Nc3ccccc3)ccc21	Rab9 promoter act 0.794µM, FLuc modulator 12µM, NPC1 prom act 0.447µM, ELG1 genotoxic 10.3µM
COc1ccc(CNC(=O)CC2N=C3c4ccccc4N=C(SCC(=O)Nc4ccc(C(C)C)cc4)N3C2=O)cc1 (stereo unspecified)	none (no result: Rab9 promoter act, NPC1 prom act, p53 reactivation, ELG1 genotoxic, SMN2 splice up)
O=C(Nc1ccc(OC(F)(F)F)cc1)C1=NCCN1	FLuc modulator 6.75µM, NPC1 prom act inconclusive
COc1cc(/C=C/C(=O)Nc2ccc3[nH]c(=O)[nH]c3c2)cc(OC)c1OC	FLuc modulator inconclusive
Cc1ccc(NC(=O)c2ccc(OCC3CCCO3)cc2)cc1 (stereo unspecified)	Rab9 promoter act 2.51µM, FLuc modulator 6.01µM, NPC1 prom act 2.24µM, p53 reactivation inconclusive, ELG1 genotoxic inconclusive, SMN2 splice up 7.94µM

Screening results: PubChem BioAssay, National Center for Advancing Translational Sciences (NCATS)
